Data on two sequences can be found in publication PMC7862700, “An all-to-all approach to the identification of sequence-specific readers for epigenetic DNA modifications on cytosine”.

Holding throughout (test): DAPPL (digital affinity profiling via proximity ligation, sequencing); 10 mM Tris-HCl pH 7.5, 50 mM NaCl, 1 mM DTT, 4% glycerol, room temperature, 30 min; GST-TFs on glutathione beads, 16-mer random dsDNA library, 0.1% formaldehyde crosslink after washing; high values mean tight binding
Settings in all cases: protein: recombinant; tags: N-terminal GST; dsDNA, one strand shown

One experiment deals with T1, FLI1 (Homo sapiens, UniProt Q01543 1-452).
T1 sequence: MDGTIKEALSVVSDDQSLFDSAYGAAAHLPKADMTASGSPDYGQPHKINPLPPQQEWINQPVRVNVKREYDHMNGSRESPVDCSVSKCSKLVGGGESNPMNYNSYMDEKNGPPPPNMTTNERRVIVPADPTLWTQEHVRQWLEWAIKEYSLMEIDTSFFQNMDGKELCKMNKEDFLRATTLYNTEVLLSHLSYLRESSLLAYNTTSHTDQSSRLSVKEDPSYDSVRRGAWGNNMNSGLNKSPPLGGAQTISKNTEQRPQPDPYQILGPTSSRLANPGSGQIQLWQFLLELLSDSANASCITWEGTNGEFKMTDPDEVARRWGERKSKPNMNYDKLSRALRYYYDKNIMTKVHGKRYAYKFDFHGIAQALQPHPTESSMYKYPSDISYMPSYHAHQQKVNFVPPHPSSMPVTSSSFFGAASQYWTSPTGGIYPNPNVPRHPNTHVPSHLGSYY
The method, boiled down: (§1)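 Beads coated with glutathione captured GST-fused human transcription factors that had been expressed in yeast, and the factors were then given DNA barcodes and pooled with a tag-only sample. The pools were incubated with 200 nmole of a random double-stranded 16-mer DNA library in Tris/NaCl/DTT/glycerol buffer for 30 min at room temperature, washed, crosslinked with 0.1% formaldehyde and proximity-ligated with BsaI/T4 ligase at 37 °C for 1 h. PCR amplification and Illumina NextSeq500 sequencing came last. Binding signal is each hexamer's read frequency for a factor divided by its frequency for the tag-only sample.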

The target in the next experiment is T2, EHF (Homo sapiens, UniProt Q9NZC4 1-300).
T2 sequence: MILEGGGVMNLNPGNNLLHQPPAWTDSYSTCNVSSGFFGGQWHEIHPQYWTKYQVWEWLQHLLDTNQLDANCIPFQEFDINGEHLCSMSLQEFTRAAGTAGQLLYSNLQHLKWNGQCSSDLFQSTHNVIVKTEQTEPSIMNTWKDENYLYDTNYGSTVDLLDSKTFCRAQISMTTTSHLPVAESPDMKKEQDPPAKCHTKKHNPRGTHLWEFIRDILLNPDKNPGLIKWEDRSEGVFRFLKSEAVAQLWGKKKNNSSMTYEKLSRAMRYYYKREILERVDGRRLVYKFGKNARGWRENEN
The procedure, abridged: as §1

The target in another experiment is SPI1 (Homo sapiens, UniProt P17947 1-270). The method, boiled down: as §1
The next experiment has as its target T3, FEV (Homo sapiens, UniProt Q99581 1-238).
T3 sequence: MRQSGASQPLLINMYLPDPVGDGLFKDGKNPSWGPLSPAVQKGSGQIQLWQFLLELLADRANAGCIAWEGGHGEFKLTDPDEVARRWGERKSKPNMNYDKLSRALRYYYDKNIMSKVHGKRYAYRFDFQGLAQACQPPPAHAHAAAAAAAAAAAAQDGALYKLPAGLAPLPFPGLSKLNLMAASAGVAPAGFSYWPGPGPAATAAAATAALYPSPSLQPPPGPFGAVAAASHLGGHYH
The method, boiled down: as §1

A further experiment concerns the target ETV5 (Homo sapiens, UniProt P41161 1-510). The method, boiled down: as §1
The target of another experiment is T4, SPIC (Homo sapiens, UniProt Q8N5J4 1-248).
T4 sequence: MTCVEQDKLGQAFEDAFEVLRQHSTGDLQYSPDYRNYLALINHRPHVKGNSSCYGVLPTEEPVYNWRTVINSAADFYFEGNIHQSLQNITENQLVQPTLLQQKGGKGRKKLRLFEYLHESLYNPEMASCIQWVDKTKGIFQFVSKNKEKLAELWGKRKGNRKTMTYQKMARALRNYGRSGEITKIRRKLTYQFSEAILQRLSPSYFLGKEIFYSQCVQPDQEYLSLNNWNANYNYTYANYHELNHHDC
The procedure, abridged: as §1

A further experiment addresses ETV6 (Homo sapiens, UniProt P41212 1-452). The procedure, abridged:
as §1

Another experiment addresses T5, GABPA (Homo sapiens, UniProt Q06546 1-454).
T5 sequence: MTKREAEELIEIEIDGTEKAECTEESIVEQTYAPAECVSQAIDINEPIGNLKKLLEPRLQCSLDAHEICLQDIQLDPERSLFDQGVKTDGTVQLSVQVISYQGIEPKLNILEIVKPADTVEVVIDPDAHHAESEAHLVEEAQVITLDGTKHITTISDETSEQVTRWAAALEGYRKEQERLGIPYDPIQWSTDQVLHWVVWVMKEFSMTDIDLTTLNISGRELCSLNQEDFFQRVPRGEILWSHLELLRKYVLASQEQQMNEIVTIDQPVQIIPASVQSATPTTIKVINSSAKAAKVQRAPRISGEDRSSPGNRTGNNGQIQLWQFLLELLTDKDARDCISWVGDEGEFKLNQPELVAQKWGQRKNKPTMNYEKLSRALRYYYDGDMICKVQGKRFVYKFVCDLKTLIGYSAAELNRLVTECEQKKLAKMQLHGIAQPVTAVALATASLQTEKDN
The method, boiled down:
as §1

In another experiment the target is T6, ERG (Homo sapiens, UniProt P11308 1-479).
T6 sequence: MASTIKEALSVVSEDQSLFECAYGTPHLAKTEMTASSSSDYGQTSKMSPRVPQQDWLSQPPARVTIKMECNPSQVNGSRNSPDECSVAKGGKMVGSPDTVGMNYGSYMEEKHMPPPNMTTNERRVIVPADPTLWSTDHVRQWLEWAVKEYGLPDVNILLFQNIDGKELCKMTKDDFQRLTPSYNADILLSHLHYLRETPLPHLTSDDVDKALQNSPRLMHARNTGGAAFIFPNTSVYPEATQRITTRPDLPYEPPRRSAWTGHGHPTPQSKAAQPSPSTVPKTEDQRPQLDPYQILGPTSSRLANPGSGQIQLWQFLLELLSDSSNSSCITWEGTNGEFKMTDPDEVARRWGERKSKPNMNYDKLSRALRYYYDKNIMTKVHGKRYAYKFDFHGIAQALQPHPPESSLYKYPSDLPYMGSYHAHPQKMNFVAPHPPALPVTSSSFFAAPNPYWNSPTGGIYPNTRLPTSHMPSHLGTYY
The procedure, abridged: as §1

For a further experiment, the target named is T7, ERF (Homo sapiens, UniProt P50548 1-548).
T7 sequence: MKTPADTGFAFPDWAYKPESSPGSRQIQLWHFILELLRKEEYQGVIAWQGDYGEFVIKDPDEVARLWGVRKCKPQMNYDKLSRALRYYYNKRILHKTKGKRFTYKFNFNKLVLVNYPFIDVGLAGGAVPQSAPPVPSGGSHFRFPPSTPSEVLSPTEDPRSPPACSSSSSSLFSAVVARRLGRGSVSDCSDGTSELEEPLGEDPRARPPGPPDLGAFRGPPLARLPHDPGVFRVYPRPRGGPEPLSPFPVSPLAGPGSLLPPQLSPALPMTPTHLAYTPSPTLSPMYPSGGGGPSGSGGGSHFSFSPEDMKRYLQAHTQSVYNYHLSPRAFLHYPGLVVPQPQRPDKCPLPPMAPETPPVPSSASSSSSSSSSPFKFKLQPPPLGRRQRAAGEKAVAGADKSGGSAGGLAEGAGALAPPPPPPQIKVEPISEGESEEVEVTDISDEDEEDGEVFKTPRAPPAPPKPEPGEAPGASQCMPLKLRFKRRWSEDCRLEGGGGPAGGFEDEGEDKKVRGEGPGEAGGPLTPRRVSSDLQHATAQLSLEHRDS
The method, boiled down: as §1

In the next experiment the target is T8, ETV3L (Homo sapiens, UniProt Q6ZN32 1-361).
T8 sequence: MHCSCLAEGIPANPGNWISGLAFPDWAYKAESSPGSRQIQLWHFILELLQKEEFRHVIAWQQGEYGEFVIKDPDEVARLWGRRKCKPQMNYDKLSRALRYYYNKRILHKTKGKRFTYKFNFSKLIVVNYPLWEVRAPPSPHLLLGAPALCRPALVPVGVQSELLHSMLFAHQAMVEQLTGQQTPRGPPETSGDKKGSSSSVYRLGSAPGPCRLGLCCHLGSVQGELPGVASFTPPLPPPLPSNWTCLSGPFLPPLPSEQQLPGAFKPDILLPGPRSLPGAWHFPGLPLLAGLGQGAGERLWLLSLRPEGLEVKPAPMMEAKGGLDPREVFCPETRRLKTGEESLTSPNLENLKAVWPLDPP
The procedure, abridged:
as §1

The target of a further experiment is T9, ETS2 (Homo sapiens, UniProt P15036 1-469).
T9 sequence: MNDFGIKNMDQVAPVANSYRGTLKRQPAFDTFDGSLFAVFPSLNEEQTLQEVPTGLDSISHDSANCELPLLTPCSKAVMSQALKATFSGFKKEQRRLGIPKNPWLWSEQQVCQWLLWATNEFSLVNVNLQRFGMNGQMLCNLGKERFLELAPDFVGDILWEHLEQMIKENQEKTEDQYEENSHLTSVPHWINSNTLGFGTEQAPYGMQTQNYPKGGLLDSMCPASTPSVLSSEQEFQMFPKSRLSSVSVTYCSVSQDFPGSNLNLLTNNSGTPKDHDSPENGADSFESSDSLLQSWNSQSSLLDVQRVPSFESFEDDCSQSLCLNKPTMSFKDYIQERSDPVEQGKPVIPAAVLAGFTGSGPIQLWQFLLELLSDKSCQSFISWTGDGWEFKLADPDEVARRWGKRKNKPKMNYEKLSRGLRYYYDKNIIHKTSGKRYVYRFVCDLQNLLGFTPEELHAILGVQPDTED
The procedure, abridged:
as §1

The target in the next experiment is T10, ELF5 (Homo sapiens, UniProt Q9UKW6-2 1-255).
T10 sequence: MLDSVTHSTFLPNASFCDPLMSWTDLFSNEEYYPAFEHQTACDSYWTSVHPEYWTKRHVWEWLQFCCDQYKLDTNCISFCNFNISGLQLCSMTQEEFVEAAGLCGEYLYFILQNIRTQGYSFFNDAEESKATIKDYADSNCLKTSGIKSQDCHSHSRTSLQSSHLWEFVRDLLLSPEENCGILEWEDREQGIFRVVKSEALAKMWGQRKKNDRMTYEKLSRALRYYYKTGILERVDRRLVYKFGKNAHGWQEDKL
The method, boiled down: as §1

Sequence of ETV6 (P41212 whole entry): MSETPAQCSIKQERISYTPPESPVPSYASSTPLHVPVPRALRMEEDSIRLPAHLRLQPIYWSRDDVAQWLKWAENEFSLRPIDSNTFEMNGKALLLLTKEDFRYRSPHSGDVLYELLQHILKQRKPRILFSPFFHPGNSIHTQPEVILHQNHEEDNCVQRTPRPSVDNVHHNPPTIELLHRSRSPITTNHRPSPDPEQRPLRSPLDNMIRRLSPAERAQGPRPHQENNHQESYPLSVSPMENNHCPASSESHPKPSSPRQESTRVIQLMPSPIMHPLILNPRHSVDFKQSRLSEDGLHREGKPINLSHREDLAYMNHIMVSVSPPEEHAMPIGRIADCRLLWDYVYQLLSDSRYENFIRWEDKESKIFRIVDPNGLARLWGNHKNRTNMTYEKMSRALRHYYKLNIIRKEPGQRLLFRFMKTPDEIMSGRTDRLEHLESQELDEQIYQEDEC
Sequence of ETV5 (P41161 whole entry): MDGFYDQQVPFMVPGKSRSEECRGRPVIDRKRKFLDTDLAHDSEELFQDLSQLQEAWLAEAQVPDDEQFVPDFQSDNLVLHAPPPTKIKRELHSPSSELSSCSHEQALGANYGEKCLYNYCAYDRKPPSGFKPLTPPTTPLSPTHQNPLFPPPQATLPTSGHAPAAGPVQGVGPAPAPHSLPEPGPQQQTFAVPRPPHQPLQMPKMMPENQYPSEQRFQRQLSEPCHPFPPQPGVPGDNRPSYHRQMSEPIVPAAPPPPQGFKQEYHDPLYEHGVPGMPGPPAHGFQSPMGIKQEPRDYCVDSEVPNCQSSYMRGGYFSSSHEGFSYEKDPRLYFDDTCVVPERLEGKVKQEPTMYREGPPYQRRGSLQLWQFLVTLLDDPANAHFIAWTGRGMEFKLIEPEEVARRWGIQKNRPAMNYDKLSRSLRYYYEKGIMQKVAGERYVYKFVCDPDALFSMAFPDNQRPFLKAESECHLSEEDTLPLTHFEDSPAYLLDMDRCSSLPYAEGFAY

Consider AGTGTA, for which the binding signal with FLI1 was 1.03 fold enrichment (6-mer frequency, TF over GST control); in the experiment with EHF, 1.02 fold enrichment (6-mer frequency, TF over GST control); with SPI1, 1.24 fold enrichment (6-mer frequency, TF over GST control); in the experiment with FEV, 1.01 fold enrichment (6-mer frequency, TF over GST control); in the experiment with ETV5, 1.05 fold enrichment (6-mer frequency, TF over GST control); with SPIC, 1.19 fold enrichment (6-mer frequency, TF over GST control). The binding signal with ETV6 is 1.03 fold enrichment (6-mer frequency, TF over GST control).

On to GTAGTT, for which the binding signal in the experiment with FLI1 was 1.1 fold enrichment (6-mer frequency, TF over GST control); in the experiment with GABPA, 1.05 fold enrichment (6-mer frequency, TF over GST control); in the experiment with ERG it was 1.01 fold enrichment (6-mer frequency, TF over GST control); in the experiment with EHF, 1.07 fold enrichment (6-mer frequency, TF over GST control); with SPI1 it was 1.01 fold enrichment (6-mer frequency, TF over GST control); in the experiment with ETV5, 1.04 fold enrichment (6-mer frequency, TF over GST control). Further, the binding signal with SPIC is 1.05 fold enrichment (6-mer frequency, TF over GST control); with ERF, 1.07 fold enrichment (6-mer frequency, TF over GST control); with ETV3L it was 1.01 fold enrichment (6-mer frequency, TF over GST control); with ETS2 it was 1.02 fold enrichment (6-mer frequency, TF over GST control); in the experiment with ELF5 it was 1.07 fold enrichment (6-mer frequency, TF over GST control); in the experiment with ETV6, 1.08 fold enrichment (6-mer frequency, TF over GST control).
